Experimental findings from article PMC4552634, “A New Set of Chemical Starting Points with Plasmodium falciparum Transmission-Blocking Potential for Antimalarial Drug Discovery” (PLoS ONE, 2015) are described below.

Structures are written as SMILES. Among all 13,000 compounds or so, about 3,200 (25%) showed an effect of 50% or more. Some of the results follow.

The subject of this assay is P. falciparum stage V gametocytes. Set-up: BacTiter-Glo ATP luminescence viability of purified stage V gametocytes in 384-well plates, per cent inhibition versus DMSO. Particulars: 48 h, 5 µM; inhibitor.
In the case of `N#Cc1ccccc1N1CCN(C2CCC(NC(=O)c3n[nH]c4cc(C(F)(F)F)ccc34)CC2)CC1` (stereo not drawn) [TCMDC-134100], the % Inhibition (in general, the change of the read-out against control, counted positive when it falls) is listed as -13.75%.

Take `Cc1cnccc1/C=C/c1cccc(OCCN2CCc3ccc(S(C)(=O)=O)cc3CC2)c1` [TCMDC-135875]: the “% Inhibition” value worked out at 13.2%.

On to `OC(CN1CCN(c2cccc(Cl)c2)CC1)C(c1ccccc1)c1ccccc1` (stereo not drawn) [TCMDC-123456], for which the “% Inhibition” value was 0.2376%.

As for `O=C(Nc1cccc(-c2nn3ncccc3c2-c2ccnc(Nc3cccc(-c4cnco4)c3)n2)c1)c1c(F)cccc1F` [TCMDC-135550], the “% Inhibition” value was -49.22%.

Consider `CS(=O)(=O)CCNC(=O)c1ccc(-c2cc3c(Nc4ccc5c(cnn5Cc5ccccc5)c4)ncnc3cn2)o1` [TCMDC-138125], for which the “% Inhibition” value is on record as 1.646%.

Take `O=C1C2=C(Nc3ccccc3SC2c2ccccc2)c2ccccc21` (stereo not drawn) [TCMDC-123496]: the “% Inhibition” value is listed as 22.47%.

As for `CCc1ccc(NC(=O)c2ccc(CN3CCCN(Cc4ccc(C)s4)CC3)cc2)cc1` [TCMDC-136449], the “% Inhibition” value was determined as 10.45%.

On to `Nc1nc(N)c2cc(S(=O)(=O)c3ccc4ccccc4c3)ccc2n1` [TCMDC-137192], for which the “% Inhibition” value is listed as 3.776%.

In the case of `COc1cccc(Nc2nccc(NCC(O)c3cccc(C(F)(F)F)c3)n2)c1` (stereo not drawn) [TCMDC-136584], the “% Inhibition” value came to 27.05%.

Consider `N[C@@H](CCNC1CCN(c2cccc(C(F)(F)F)c2)CC1)Cc1ccc(F)c(F)c1` [TCMDC-132301], for which the “% Inhibition” value is reported as 119.6%.

As to `CCCCCCCC1CC(CC(=O)Nc2ccnc3ccc(OC)cc23)CN1C(=O)OC(C)(C)C` (stereo not drawn) [TCMDC-139304], the “% Inhibition” value is given as 29.24%.

As for `COc1cccc(OC)c1OCCCOc1c(C)nc(N)nc1N` [TCMDC-131352], the “% Inhibition” value is 5.526%.

With `Nc1cccc(CNCc2ccc(-c3cccc(-c4nc5ccc(F)cc5[nH]4)c3)cc2)c1` [TCMDC-132937], the “% Inhibition” value is given as -46.54%.

On to `CC(Nc1ccnc2cc(Cl)ccc12)c1ccc(S(N)(=O)=O)cc1` (stereo not drawn) [TCMDC-125107], for which the “% Inhibition” value is recorded as 16.92%.

For `Nc1nc(N)c2c(Sc3ccc(F)cc3)cccc2n1` [TCMDC-137179], the “% Inhibition” value turned out to be 36.57%.

Consider `COc1cccc(NC(=O)c2cc(C(=O)Nc3cccc(OC)c3)cc([N+](=O)[O-])c2)c1` [TCMDC-125177], for which the “% Inhibition” value was 2.834%.

As to `CCOC(=O)c1ccc(NC(=O)Nc2ccc(-c3cccc(-c4nc5c(C)cccc5[nH]4)c3)cc2)cc1` [TCMDC-133262], the “% Inhibition” value is given as -3.129%.

`CC1=C(C(=O)Nc2cc3cn[nH]c3cc2F)C(c2ccc(Cl)c(NS(C)(=O)=O)c2)CC(=O)N1` (stereo not drawn) [TCMDC-136204]: the “% Inhibition” value amounted to 27.6%.

Turning to `Cc1cc(=O)[nH]c2cc(Nc3ccnc(Nc4cccc(C(N)=O)c4)n3)ccc12` [TCMDC-138710], the “% Inhibition” value is listed as 20.95%.

On to `O=C(NCCN1CCCC1)c1ccc(-c2ccc(-c3nc4ccccc4[nH]3)s2)cc1` [TCMDC-132314], for which the “% Inhibition” value is 24.13%.

As for `O=C(N[C@@H](Cc1ccccc1)C(=O)NC1CCCc2ccccc21)c1ccc(O)c(-c2ccc(Cl)c(Cl)c2)c1` (stereo partly drawn) [TCMDC-140868], the “% Inhibition” value was determined as 35.62%.

For the compound `COc1ccc(-c2nonc2NC(=O)c2cccc(C)c2)cc1OC` [TCMDC-125399], the “% Inhibition” value is listed as 77.34%.

For the compound `COc1cc2nc(NCc3cccc(CNC(=O)c4ccc(-c5ccc(C(C)=O)cc5)cc4)c3)nc(N)c2cc1OC.O=C(O)C(F)(F)F` [TCMDC-138177], the “% Inhibition” value amounted to 117.9%.

As to `COc1cccc(NC(=O)c2ccc(NCCCN3CC(C)CC(C)C3)c([N+](=O)[O-])c2)c1` (stereo not drawn) [TCMDC-125689], the “% Inhibition” value came out at 53.82%.

For the compound `O=C(Nc1ccc2ccccc2n1)c1ccccc1-c1ccccc1` [TCMDC-125339], the “% Inhibition” value stood at -5.994%.

With `Cc1cc2c(cc1C(F)(F)F)N(C(=O)Nc1ccc(C(=O)NC3CCN(Cc4ccccc4)C3)cc1)CC2` (stereo not drawn) [TCMDC-139871], the “% Inhibition” value is on record as 23.78%.

Turning to `CCOc1ccc(C=CC(=O)Nc2ccc3nc(N4CCN(C)CC4)cc(C)c3c2)cc1OC` [TCMDC-125866], the “% Inhibition” value amounted to -25.94%.

As for `Cc1ccc(C(NC(=O)C2CCCCC2)c2ccc3cccnc3c2O)cc1` (stereo not drawn) [TCMDC-123654], the “% Inhibition” value was 50.75%.

Consider `Cc1noc(C)c1-c1cccc(CNCc2cccc(-c3ccc(-c4nc5cccc(C)c5[nH]4)s3)c2)c1.O=C(O)C(F)(F)F` [TCMDC-133059], for which the “% Inhibition” value is recorded as -9.203%.

As for `C#CCNCc1ccc(-c2cccc(-c3nc4c(C)cccc4[nH]3)c2)cc1` [TCMDC-132804], the “% Inhibition” value is recorded as -34.44%.

As to `COc1ccc2nccc([C@@H](O)CN3CCC(NC(=O)c4ccc(-c5ccc(C#N)cc5)cc4)CC3)c2c1` [TCMDC-141001], the “% Inhibition” value is 7.804%.

`CCCC1CCNC(C(O)c2ccnc3ccc(OC)cc23)C1` (stereo not drawn) [TCMDC-138276]: the “% Inhibition” value is recorded as 11.37%.

As to `Cc1cccc2[nH]c(-c3ccc(-c4cccc(NC(=O)C(C)CN5CCN(C)CC5)c4)cc3)nc12` (stereo not drawn) [TCMDC-137144], the “% Inhibition” value worked out at 36.55%.

As to `CC(C)(C)OC(=O)NCc1ccc(Nc2nnc(-c3cccc(OCC(=O)NCc4cc(C(F)(F)F)cc(C(F)(F)F)c4)c3)o2)cc1` [TCMDC-134993], the “% Inhibition” value is 101.9%.

In the case of `COc1ccc(CNc2nc(NCc3ccc(C(F)(F)F)cc3)c3cc(OC)c(OC)cc3n2)cc1OC` [TCMDC-132016], the “% Inhibition” value was 104.7%.

With `O=C(/C=C/c1ccc(Cl)cc1Cl)NCCCCCN1CCC(c2c[nH]c3ccccc23)CC1` [TCMDC-139696], the “% Inhibition” value amounted to 89.84%.

As to `Nc1nnc(-c2ccc(Cl)c(Br)c2)c(N)n1` [TCMDC-137285], the “% Inhibition” value is recorded as -16.33%.

In the case of `CS(=O)(=O)c1ccc(-c2cnc(N)c(-c3ccc(O)cc3)c2)cc1` [TCMDC-133348], the “% Inhibition” value worked out at 24.96%.

In the case of `CCCCCCOc1ccc2ccccc2c1CNCCCCCCNCc1c(OCCCCCC)ccc2ccccc12` [TCMDC-137963], the “% Inhibition” value turned out to be 142.3%.

With `COc1ccc2ncc(F)c(CCN3C[C@H](CNCc4cc(C#N)c5c(c4)OCCO5)[C@H](O)C3)c2n1` [TCMDC-136275], the “% Inhibition” value is 16.8%.

As to `COc1cc2nc(NCCc3ccccc3)nc(NCc3cc(C)no3)c2cc1OC` [TCMDC-135435], the “% Inhibition” value worked out at 96.72%.

Regarding `CCOC(=O)N1CCN(CCCCCNc2cc(C)nc(/N=C(\N)Nc3ccc(Cl)cc3)n2)CC1` [TCMDC-138013], the “% Inhibition” value is given as 60.55%.

For the compound `COc1ccc(NC(=O)c2csc(-c3cc(NC(=O)c4ccnc(N5CCCC5)c4)ccc3C)c2)cc1N1CCN(C)CC1` [TCMDC-136374], the “% Inhibition” value amounted to 23.12%.

As to `COc1ccc(NC(=O)C2c3ccccc3C(=O)N(C3CCCC3)C2c2cccs2)c(OC)c1` (stereo not drawn) [TCMDC-125288], the “% Inhibition” value is listed as -16.95%.

Regarding `CCOc1cc(C(=O)NC2CCN(Cc3ccccc3)CC2)ccc1-c1nc2ccc(Cl)cc2[nH]1` [TCMDC-140912], the “% Inhibition” value is -17.04%.

For `CC(C)Oc1cccc(-c2ccc(C(=O)NCC3CCCN(Cc4cccc(C(F)(F)F)c4)C3)s2)c1` (stereo not drawn) [TCMDC-134362], the “% Inhibition” value worked out at 86.43%.

With `CCC(C)CC(=O)Nc1ccc(OC)c(S(=O)(=O)N[C@@H]2CCN(C#N)C2)c1` (stereo partly drawn) [TCMDC-134061], the “% Inhibition” value was 14.31%.

As to `O=C(Nc1ccc(Cl)cc1)Nc1ccc(-c2cccc(-c3nc4ccc(F)cc4[nH]3)c2)cc1` [TCMDC-133186], the “% Inhibition” value turned out to be -8.569%.

Take `N#Cc1ccc(N2CCN(Cc3ccc(-c4cccc(-c5nc6ccccc6[nH]5)c4)cc3)CC2)nc1.O=C(O)C(F)(F)F` [TCMDC-133918]: the “% Inhibition” value is 6.117%.

With `CN(C)CCN(C)Cc1ccc(-c2ccc(NC(=O)c3ccc(Cl)cc3)cc2)cc1` [TCMDC-132587], the “% Inhibition” value was -35.6%.

As for `COc1ccc(N2CCN(CCc3ccc(NC(=O)c4ccc([N+](=O)[O-])cc4)cc3)CC2)c(OC)c1` [TCMDC-138185], the “% Inhibition” value was found to be -26.83%.

With `O=C(/C=C/c1c(Cl)cccc1Cl)NC1CCC(CN2CCC(c3c[nH]c4ccncc34)CC2)CC1` (stereo not drawn) [TCMDC-140220], the “% Inhibition” value is 108.5%.

With `CC(Cc1ccc(C(=O)OC(c2ccccc2)c2ccccc2)cc1)NCC(O)c1ccccc1` (stereo not drawn) [TCMDC-131546], the “% Inhibition” value was 37.45%.

As to `Cn1nccc1C(=O)NCCNCc1cccc(-c2cccc(-c3nc4cc(C(F)(F)F)ccc4[nH]3)c2)c1.O=C(O)C(F)(F)F` [TCMDC-133008], the “% Inhibition” value is on record as 12.04%.

For `O=C(Nc1cccc(-c2cccc(-c3nc4ccccc4[nH]3)c2)c1)c1ccoc1` [TCMDC-136840], the “% Inhibition” value is 9.278%.

As for `CCCc1cc(=O)[nH]c(-n2nc(C)cc2NC(=O)CC(c2ccccc2)c2ccccc2)n1` [TCMDC-124940], the “% Inhibition” value was 43.65%.

For `Cc1cc(N/N=C/c2cccc([N+](=O)[O-])c2)c2ccccc2n1` [TCMDC-123977], the “% Inhibition” value is reported as 89.22%.

In the case of `O=C(Nc1ccncc1)c1cc(C(=O)Nc2ccncc2)cc([N+](=O)[O-])c1` [TCMDC-125671], the “% Inhibition” value came to 89.24%.

As for `CCc1ccc(CN2CCC(CNC(=O)c3cc(-c4ccccc4F)cs3)C2)cc1` (stereo not drawn) [TCMDC-134431], the “% Inhibition” value is reported as 96.16%.

For `CCC(C)(C)C1CCc2nc(N)nc(N)c2C1` (stereo not drawn) [TCMDC-137870], the “% Inhibition” value was -20.62%.

`COc1cccc(C(=O)NCCc2cccc(Cl)c2)c1OCc1ccccc1` [TCMDC-141235]: the “% Inhibition” value was -13.17%.

In the case of `NC(=O)c1ccc(NC(=O)CN(Cc2ccc(Cl)cc2)S(=O)(=O)c2ccccc2)cc1` [TCMDC-124454], the “% Inhibition” value is 35.94%.

As to `OC[C@H]1CCCN1CC#Cc1cc2c(Nc3ccc(OCc4cccc(F)c4)c(Cl)c3)ncnc2s1` [TCMDC-138787], the “% Inhibition” value came out at -22.43%.

With `O=C(COc1ccccc1Cl)N1CCc2cc3nccc(N4CCN5CCC[C@H]5C4)c3cc21` [TCMDC-140049], the “% Inhibition” value was 15.14%.

Consider `COC(=O)C(=C(C)C)N1C(=O)[C@@H](NC(=O)OCc2ccccc2)[C@H]1SS[C@@H]1[C@H](NC(=O)OCc2ccccc2)C(=O)N1C(C(=O)OC)=C(C)C` [TCMDC-132119], for which the “% Inhibition” value is reported as 84.32%.

As to `c1cncc(CN2CCCN(c3ccc4c(c3)CCN(Cc3ccc(-c5ncc[nH]5)cc3)CC4)CC2)c1` [TCMDC-136551], the “% Inhibition” value is recorded as -8.506%.

Turning to `Cc1c(Cl)ccc2c(C(=O)Nc3ccncc3)cc(-c3cccnc3)nc12` [TCMDC-125224], the “% Inhibition” value was 6.226%.

With `CC(Cc1ccc(C(=O)N2CCN(C(=O)c3ccc(CC(C)NCCc4cccc(Cl)c4)cc3)CC2)cc1)NCCc1cccc(Cl)c1` (stereo not drawn) [TCMDC-139613], the “% Inhibition” value amounted to 105.5%.

On to `Cc1cc(N[C@@H](Cc2ccccc2)C(=O)NCc2cccc(F)c2)nc(NCC2CCCCC2)n1` [TCMDC-134928], for which the “% Inhibition” value is recorded as 5.769%.
